About 79,000 compounds went through this panel and 15% of them were active in at least one assay; those are over-represented in the sample as a whole. Calls of active or inactive are those of the source. No stated cut-off is given here; in the data, active means growth inhibition above about 70%; inactive means the rest.
experiment: NCI Yeast Anticancer Drug Screen. Data for the sgs1 mgt1 strain (AID 161);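 further: 0% = growth of cultures given vehicle only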; details: S. cerevisiae sgs1 mgt1 strain, at 50.0 µM, active compounds read high
In short: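 Mutant yeast exposed to compound; growth scored against vehicle-only wells.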

Question: Which growth inhibition does the source give for `CC1(c2ccc(C(O)c3ccccc3)s2)OCCO1` (stereo not given) here?
Answer: The growth inhibition was 10.9% (inactive).

Question: For `CCCCCCC(O)C/C=C/CCCCCC/C(C(=O)OC)=C(/O)C(=O)OCC` (stereo not given), which growth inhibition is on record?
Answer: The growth inhibition was 11.5% (inactive).

Question: With `CCCCCc1c(-c2n[nH]c(C)c2CCCCC)n[nH]c1C` as the compound, how does the growth inhibition read?
Answer: Its growth inhibition is -9.1% (inactive).

Question: Which growth inhibition does the source give for `Cc1cccc(CCSCCc2cccc(C)[n+]2[O-])[n+]1[O-]` here?
Answer: Its growth inhibition is -1.1% (inactive).

Question: For `O=C(Nc1ccc(Cl)cc1)OC(C(=O)c1ccccn1)c1ccccn1` (stereo not given), which growth inhibition is on record?
Answer: Its growth inhibition is -17.6% (inactive).

Question: For `CC(C)(O)c1cc(=O)n(-c2ccccc2)[nH]1`, which growth inhibition is on record?
Answer: Its growth inhibition is 6.55% (inactive).

Question: With `O=C(Cc1ccccc1)OCC(=O)c1ccc(-c2ccccc2)cc1` as the compound, how does the growth inhibition read?
Answer: Its growth inhibition is 0.9% (inactive).

Question: With `O=C(Nc1ccccc1)c1ccccc1C(O)(c1ccccc1)c1ccc(Cl)cc1` (stereo not given) as the compound, how does the growth inhibition read?
Answer: Its growth inhibition is 77% (active).

Question: Which growth inhibition does the source give for `CCOC(=O)C1/C(=N\N=C2\c3c(nnp3N(CCOS(C)(=O)=O)CCOS(C)(=O)=O)C(C(=O)OCC)C(c3ccc(OC(C)=O)cc3)C2C(=O)OCC)c2c(nnp2N(CCOS(C)(=O)=O)CCOS(C)(=O)=O)C(C(=O)OCC)C1c1ccc(OC(C)=O)cc1` (stereo not given) here?
Answer: The growth inhibition was -3.85% (inactive).

Question: For `CCCCCCCCCCCCCCCCCC(=O)Oc1ccc(OCc2ccccc2)cc1`, which growth inhibition is on record?
Answer: The growth inhibition was -11.4% (inactive).

Question: For `Nc1nc(N)nc(CC(=O)O)n1`, which growth inhibition is on record?
Answer: Its growth inhibition is -57% (inactive).

Question: With `N#Cc1c2c(c(-c3cccs3)n(C3OC(CO)C(O)C(O)C3O)c1=S)CCc1ccccc1-2` (stereo not given) as the compound, how does the growth inhibition read?
Answer: The growth inhibition was -3.35% (inactive).

Question: Which growth inhibition does the source give for `CN(C)C=Nc1c(Br)cc(Br)c2nonc12` here?
Answer: Its growth inhibition is -32.5% (inactive).

Question: For `COc1ccccc1NC(=O)CC(=O)N1N=C(N2c3ccccc3Sc3ccccc32)CC1c1ccccc1` (stereo not given), which growth inhibition is on record?
Answer: The growth inhibition was -2.15% (inactive).

Question: Which growth inhibition does the source give for `N#Cc1nc(-c2cc([N+](=O)[O-])cc([N+](=O)[O-])c2)oc1N` here?
Answer: Its growth inhibition is -4.7% (inactive).

Question: Which growth inhibition does the source give for `O=C(Nc1ccc(Cl)cc1C(=O)O)c1ccc([N+](=O)[O-])cc1` here?
Answer: Its growth inhibition is 26.7% (inactive).

Question: For `O=CCC1CCCCC1`, which growth inhibition is on record?
Answer: Its growth inhibition is -13.1% (inactive).

Question: For `CC(C)(C)C(=CS(=O)/N=C/c1ccccc1)C(C)(C)C` (stereo not given), which growth inhibition is on record?
Answer: Its growth inhibition is -28.6% (inactive).

Question: With `COC(=O)/C=C/C(=N/N(C)c1ccccc1)c1ccccc1` as the compound, how does the growth inhibition read?
Answer: The growth inhibition was 2.75% (inactive).

Question: With `CC1CCC2(CC1)NN=c1s/c(=C\c3ccc(O)cc3)c(=O)n1N2` (stereo not given) as the compound, how does the growth inhibition read?
Answer: The growth inhibition was -21.9% (inactive).

Question: Which growth inhibition does the source give for `CCN(CC)CC(=O)Nc1c(C(N)=O)nnn1Cc1cc(Cl)c(C(=O)c2ccc(Cl)cc2)c(Cl)c1` here?
Answer: The growth inhibition was 5.15% (inactive).

Question: For `O=c1[nH]c2ccccc2c(O)c1-c1ccccc1`, which growth inhibition is on record?
Answer: Its growth inhibition is -17% (inactive).

Question: Which growth inhibition does the source give for `COC(=O)Oc1ccc(Cl)cc1Cl` here?
Answer: The growth inhibition was 15.9% (inactive).

Question: With `CC(C)(C)OC(=O)NC1CC=CCC1NC(=O)OC(C)(C)C` (stereo not given) as the compound, how does the growth inhibition read?
Answer: The growth inhibition was -16.6% (inactive).

Question: Which growth inhibition does the source give for `CC(C)(C)C(=O)/C(O)=C\c1ccccc1` here?
Answer: The growth inhibition was -12.2% (inactive).

Question: With `CCCS(CCC)=NS(=O)(=O)c1ccc(C)cc1` as the compound, how does the growth inhibition read?
Answer: The growth inhibition was 0.6% (inactive).

Question: With `CC(N)C(=O)NC(C(=O)NC1C(O)OC(CO)C(O)C1O)C(C)C` (stereo not given) as the compound, how does the growth inhibition read?
Answer: The growth inhibition was -17.4% (inactive).

Question: For `CCN1C(=O)c2cc(=O)[nH]c(O)c2C1C` (stereo not given), which growth inhibition is on record?
Answer: The growth inhibition was -1.7% (inactive).

Question: Which growth inhibition does the source give for `O=C1C=CC(Nc2ccc(Cl)c(Cl)c2)C1Nc1ccc(Cl)c(Cl)c1` (stereo not given) here?
Answer: The growth inhibition was 42.8% (inactive).

Question: With `CN(C)CCCNc1nnc(NCCCN(C)C)c2[nH]cnc12` as the compound, how does the growth inhibition read?
Answer: Its growth inhibition is 7.85% (inactive).

Question: For `COC1=CC(=O)C2CC=C(C)CC2(C)C1=O` (stereo not given), which growth inhibition is on record?
Answer: The growth inhibition was -16.6% (inactive).

Question: For `CN1c2ccccc2C2CC(CC#N)CC(=O)C21` (stereo not given), which growth inhibition is on record?
Answer: Its growth inhibition is -8.1% (inactive).

Question: For `CC1=CC=CNC1(N)Br` (stereo not given), which growth inhibition is on record?
Answer: Its growth inhibition is 15.8% (inactive).

Question: For `CCc1nnc(N)o1`, which growth inhibition is on record?
Answer: The growth inhibition was 0.95% (inactive).

Question: Which growth inhibition does the source give for `CCC(C)CCOC(=O)c1ccc(N=Cc2ccc(C=Nc3ccc(C(=O)OCCC(C)CC)cc3)cc2)cc1` (stereo not given) here?
Answer: Its growth inhibition is 30% (inactive).

Question: With `O=C1NC(CN2CCCCC2)C(=O)NC1CN1CCCCC1` (stereo not given) as the compound, how does the growth inhibition read?
Answer: Its growth inhibition is 8.7% (inactive).

Question: For `Cc1ccc(S(=O)(=O)/C=C\S(=O)(=O)c2ccc(C)cc2)cc1`, which growth inhibition is on record?
Answer: The growth inhibition was 5.15% (inactive).

Question: With `O=C(CNC(=O)OCc1ccccc1)NCCNCCNC(=O)CNC(=O)OCc1ccccc1` as the compound, how does the growth inhibition read?
Answer: Its growth inhibition is -5.65% (inactive).

Question: Which growth inhibition does the source give for `Cc1cc(C)c2c(SCc3ccc(Cl)cc3Cl)nc(N)nc2n1` here?
Answer: Its growth inhibition is 45.9% (inactive).

Question: For `CC(=O)Nc1c(C)ccc([N+](=O)[O-])c1C`, which growth inhibition is on record?
Answer: Its growth inhibition is -9.7% (inactive).

Source: PubChem BioAssay (NCI)
